MCF10A rereplic: inducers of DNA re-replication in MCF 10A breast cells | MCF 10A DNA re-replication, Hoechst nuclear intensity, 48 h | AID 624296 | Potency, µM (titrated, usually from 46.1 µM), without a hit: at the highest dose activity, positive = re-replication, most hits filed as activators | 2.9% of 350,000 active; further: potency means the concentration at half of the fitted maximal effect; % of control where 0% means no effect; nearly all actives have a fitted effect of over 50% in size
IL1B secr inh: blocks inflammasome-driven IL-1 beta release | AID 743279 | 4.7% of 360,000 active | activity change, % at 57.5 µM | THP-1 LPS/ATP IL-1B secretion, AlphaLISA, 16 h; hits give low values; in the data active means activity change below about -50%; inconclusive means mostly about -30% to -49%; further: on the % scale 0 is the no-effect control and ±100 the full control effect
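THP-1 cells pretreated 1 hr with compounds (up to 57.5 uM final), then stimulated with LPS (250 ng/mL final) plus ATP (1.25 mM final); secreted IL-1B measured by AlphaLISA after 16 hr, decreased signal indicating inhibition.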
KB-V1 cytotox: kills drug-selected multidrug resistant KB-V1 cells; KB-V1 MDR cells viability, CellTiter-Glo, 72 h; Potency, µM (series often up to 46.1 µM), usual class: cytotoxic; 3.4% of 400,000 active; further: potency means the concentration at half of the fitted maximal effect; on the % scale 0 is the no-effect control and ±100 the full control effect; nearly all actives have a fitted effect of over 60% in size
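In this primary screen, KB-V1 cells overexpressing P-gp are incubated with library compounds (lowest to highest concentration) for 72 h at 37 degrees C before a luminescent ATP viability read.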
SW480 rerep: DNA re-replication induction in SW480 cells. SW480 DNA re-replication, Hoechst DNA content imaging, 48 h. Potency, µM (series often up to 46.1 µM), for inactives: at the top dose re-replication activation, hits mostly activators. 1.8% of 340,000 active. AID 624297; further: potency means the concentration at half of the fitted maximal effect; % of control where 0% means no effect; nearly all actives have a fitted effect of over 55% in size
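Per well, 250 cells were exposed to pinned compound for 48 hr. Nuclear DNA was visualised with Hoechst (40 min, 37 C) and total object intensity recorded by fluorescence scanning.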
KB-3-1 tox: kills parental KB-3-1 adenocarcinoma cells; Potency, µM (top dose mostly 46.1 µM), usual class: cytotoxic; 1.4% of 400,000 active; AID 1347075; KB-3-1 viability, CellTiter-Glo ATP luminescence, 72 h; further: potency means the concentration at half of the fitted maximal effect; on the % scale 0 is the no-effect control and ±100 the full control effect; nearly all actives have a fitted effect of over 60% in size
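Parental KB-3-1 viability, qHTS format: 72 h compound exposure, 37 °C; CellTiter-Glo; media-only wells and DMSO plates as controls; concentration-effect fits on corrected data.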
* = called active by the depositor; i = inactive; ? = inconclusive; · = no result shown. In the library only some 9.9% were active in any assay of this set; here they are far more common. Unless noted, the call rests on the fitted dose curve; in most records, active means well fitted curve in the direction sought with a large enough effect; inconclusive means small, poorly fitted or top-dose-only effect, or another doubt; inactive means no such curve, though single readings can be large; an effect the other way counts as inactive or inconclusive.

SMILES	MCF10A rereplic	IL1B secr inh	KB-V1 cytotox	SW480 rerep	KB-3-1 tox
Cc1ccc(C(=O)N2CCN(c3nc4ccccc4n3C)CC2)cc1	4%	-20	?	-13%	i
COc1ccc(NC(=O)CN(C)C(=O)c2cc(-c3ccc(Cl)cc3)nc3ccccc23)cc1	18µM*	-7	?	9%	i
Brc1ccc2c(ccc[n+]2CCc2ccccc2)c1	·	·	i	·	?
O=c1c2c(-c3ccccc3)csc2ncn1/N=C/c1cccc([N+](=O)[O-])c1O	7%	55	i	?	i
O=C(Nc1ccc(F)cc1)C1CC(=O)n2ncnc2N1 (stereo unspecified)	1%	-4	i	-7%	i
Cc1cccc(NC(=O)CSCC(=O)NCc2ccco2)c1	-26%	13	i	-15%	i
COc1ccccc1N(C(=O)c1snc(C(N)=O)c1N)C(C(=O)NCc1ccccc1)c1ccc(O)cc1 (stereo unspecified)	?	-72*	i	15%	i
CN(Cc1ccc(Cl)s1)C(=O)CCl	?	-106*	?	?	?
Cc1ccc(C)c(Nc2cc(C)nc(-c3ccccc3O)n2)c1	?	0	i	?	2.6µM*
CCOC(=O)c1ccc(NC(=O)C2=C(C)Nc3nc(SCc4ccc(Cl)cc4)nn3C2c2ccc(C)cc2)cc1 (stereo unspecified)	·	·	i	·	i
O=C(NCc1ccccc1)c1cc[n+](CC(=O)c2cccs2)cc1	14%	-4	i	-1%	i
CCCCN(C(=O)CSCC(=O)Nc1ccc(C)cc1)c1c(N)n(CCCC)c(=O)[nH]c1=O	-1%	18	i	1%	i
CCc1ccc(N2C(=O)CSC23C(=O)N(Cc2ccc(C)cc2)c2ccccc23)cc1 (stereo unspecified)	·	·	12µM*	·	?
O=C(COC(=O)COc1ccc(Br)cc1)NC1CCS(=O)(=O)C1 (stereo unspecified)	·	10	i	·	i
O=C(NCC(c1ccco1)N1CCCCC1)c1ccc(OCc2ccccc2)cc1 (stereo unspecified)	8%	14	i	-1%	i
Oc1ccccc1-c1cc(-c2cccc(F)c2)n[nH]1	23%	52	?	8%	?
Cn1c(SCc2ccccc2)nnc1-c1cccs1	-4%	?	i	-3%	i
O=S(=O)([N-]c1nc2ccccc2nc1-n1cc[n+](Cc2ccccc2)c1)c1ccccc1	6.5µM*	·	i	?	i
COc1ccc(-c2nn3c(-c4cccc(C)c4)nnc3s2)cc1OC	?	-4	16µM*	?	i
O=C(NCc1cc([N+](=O)[O-])ccc1O)c1cccc(NS(=O)(=O)c2ccccc2)c1	0%	0	i	-3%	i
COc1cccc(CNC(=O)c2cc3c(c(-c4cccc(-c5cccc(C#N)c5)c4)n2)[C@H](CCO)N(S(=O)C(C)(C)C)C3)c1 (stereo partly specified)	·	-17	i	·	i
OC1(c2ccc(Cl)cc2)CN(c2ccccc2)C2=[N+]1CCS2 (stereo unspecified)	8%	-78*	?	?	i
Cc1ccc(CSc2ccc(-c3cccs3)nn2)cc1	8%	1	?	-3%	i
N=c1c(C(=O)NCC2CCCO2)cc2c(=O)n3ccccc3nc2n1CCCO (stereo unspecified)	·	·	i	·	i
C=CCn1c(SCC(C)=O)nnc1-c1cc(-c2ccccc2)sc1N	-2%	-8	18µM*	-15%	i
SMILES	MCF10A rereplic	IL1B secr inh	KB-V1 cytotox	SW480 rerep	KB-3-1 tox
COC(=O)Nc1ccc2c(c1)N(C(=O)CCN(C)C)c1ccccc1CC2	0%	-57*	i	14%	?
COc1ccc(CCNC(=O)c2ccc(CN3CCC(Cc4ccccc4)CC3)cc2)cc1OC	6%	-13	3.7µM*	-3%	i
O=C(C1CC(=O)N(c2ccc(F)cc2)C1)N1CCC(c2nc3ccccc3[nH]2)CC1 (stereo unspecified)	4%	-4	i	-17%	i
CSc1nc(SCCO)c2sc3nc(-c4ccco4)c4c(c3c2n1)CC(C)(C)OC4	13µM*	0	i	5%	?
Cc1c(C(=O)N(C)Cc2ccccc2)oc2c(Cl)cccc12	18µM*	-4	?	21%	?
CCOC(=O)[C@]12CCC=C1N(Cc1ccccc1)C(=O)[C@H](CC(=O)NCCC(C)C)C2	·	0	?	·	i
COc1ccc(-c2noc(CC(=O)Nc3ccc(F)cc3F)n2)cc1	·	·	i	·	i
CC(C)NC(=O)C(c1ccc(F)cc1)N(C(=O)CCC(=O)Nc1ccccn1)c1cccc(F)c1 (stereo unspecified)	30%	-19	i	5%	i
FC(F)(F)c1ccc(Oc2ccc3c(C(F)(F)F)cc(C(F)(F)F)nc3n2)cc1	9%	-10	i	2%	i
Cc1cc(C)c(S(C)(=O)=O)c(Oc2ccc(C(C)(C)C)cc2)n1	20%	21	16µM*	-38%	i
CCN(CC)CCNC(=O)COc1ccc(OC)cc1	1%	9	?	1%	i
O=C(Cn1ncc(Cl)c(Cl)c1=O)N1CCN(S(=O)(=O)c2ccc3ccccc3c2)CC1	?	-103*	i	?	16µM*
COC(=O)Cn1nc(-c2ccc(C)c(S(=O)(=O)N(C)C)c2)c2ccccc2c1=O	17%	18	18µM*	-2%	i
CCC1(C)Cc2ccccc2-c2nc(-c3ccccc3)oc(=O)c21 (stereo unspecified)	?	-5	16µM*	6%	?
O=C(NCc1cccc(C(F)(F)F)c1)c1cccc(S(=O)(=O)NCc2ccccc2)c1	?	3	18µM*	133%	i
CCN(CCCNC(=O)C1CCN(S(=O)(=O)CC)CC1)c1ccccc1	2.9µM*	27	i	10%	i
COC(=O)[C@H]1C[C@H](OC(=O)NCc2ccco2)[C@@]2(O)CN(S(=O)(=O)c3ccc(C)cc3)CC2[C@H]1C(=O)OC (stereo partly specified)	·	-64*	i	·	i
CC(=O)Nc1nonc1-c1nnc(SCc2ccccc2C)n1C	·	·	i	·	i
Cc1cc(C(=O)CSc2nnc(-c3ccccc3F)o2)c(C)n1Cc1cccs1	?	43	?	-4%	i
COC(=O)C1=C(C)N(CCCC(=O)O)C(=O)NC1c1ccccc1OS(=O)(=O)c1ccccc1[N+](=O)[O-] (stereo unspecified)	-9%	50	i	-10%	i
CCCN1CCN(c2cccc(Nc3nn4c(=O)c5ccccc5nc4s3)c2)CC1	·	·	i	·	?
O=c1oc(CCO)cc2ccc(Br)cc12	?	11	i	-6%	i
